# Bioassay records: PubChem, National Center for Advancing Translational Sciences (NCATS)
# Cruzain noTriton = cruzain (T. cruzi) inhibition without detergent; P25779; purified cruzain, Z-FR-AMC fluorescence, no detergent; Potency, µM, inactives show max response, negative = inhibition, hits mostly inhibitors; 200,000 compounds, 2.3% hits; AID 1476;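 note: plate controls were enzyme without inhibitor for no effect and buffer without enzyme for full effect; nearly all actives have a fitted effect of over 40% in size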
#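 Purified cruzain at 1.5 nM, pre-incubated 15 min with compound at room temperature in 100 mM sodium acetate pH 5.5, 5 mM DTT, 0.00005% Triton X-100. Reaction started with 2 uM Z-FR-AMC; AMC fluorescence increase over 60 s gives rate.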
# Giardia FBPA inh-1 = inhibitors of Giardia lamblia fructose-1,6-bisphosphate aldolase; Potency, µM (doses to about 59.6 µM), without a hit: top-dose activity, negative = inhibition, most hits filed as inhibitors; purified Giardia FBPA; 290,000 compounds, 0.71% hits; A8B2U2; note: nearly all actives have a fitted effect of over 55% in size
#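 40 nM FBPA preincubated 10 min at RT with compound (up to 57.5 uM final), then substrate plus GAPDH/TPI/NAD/arsenate coupling and diaphorase/resazurin added. Fluorescence read after 20 min at RT, 525/598 nm.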
# Cruzain Triton = blocks cruzain activity in presence of Triton detergent; Potency, µM, for the others: max response, negative = inhibition, most hits filed as inhibitors; 200,000 compounds, 0.43% hits; P25779; purified cruzain, Z-FR-AMC fluorescence, 0.01% Triton;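 note: plate controls were neutral wells for no effect and buffer without enzyme for full effect; nearly all actives have a fitted effect of over 40% in size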
#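 Cruzain (1.5 nM) preincubated 15 min at RT with compound in 100 mM sodium acetate pH 5.5, 5 mM DTT, 0.01% Triton X-100. Reaction started with 2 uM Z-FR-AMC; AMC fluorescence (ex 360/em 450 nm) change over 60 s gave rate.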
# Giardia growth = Giardia lamblia growth inhibition | shares compounds with Giardia FBPA inh-1 | Giardia lamblia trophozoite growth inhibition | Potency, µM (highest dose often 57.5 µM), inactives show at the highest dose activity change, negative = inhibition, hits mostly inhibitors | 1,500 compounds, 5% hits | AID 2785;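 note: trophozoites exposed to compound for 48 h at 37 °C; nearly all actives have a fitted effect of over 70% in size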
# Mammalian tox = mammalian cytotoxicity of Giardia aldolase inhibitor hits; shares compounds with Giardia FBPA inh-1; mammalian cell viability counter-screen, qHTS; Potency, µM (titrated, usually from 57.5 µM), for the others: at the highest dose viability change, negative = toxicity, most hits filed as inhibitors; 1,500 compounds, 4% hits;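 note: Chinese hamster ovary cells used as mammalian cytotoxicity surrogate; viability measured as cellular ATP by luminescence; compound exposure lasted 48 h before reading; nearly all actives have a fitted effect of over 60% in size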
# Giardia FBPA inh-2 = confirmation of Giardia fructose-bisphosphate aldolase inhibitors; shares compounds with Giardia FBPA inh-1; purified Giardia aldolase enzyme activity, qHTS; Potency, µM (top dose mostly 57.5 µM), for the others: at the top dose activity change, negative = inhibition, most hits filed as inhibitors; 1,500 compounds, 5% hits; note: nearly all actives have a fitted effect of over 45% in size
# Rabbit FBPA inh = selectivity test for Giardia aldolase inhibitors: rabbit aldolase; shares compounds with Giardia FBPA inh-1; Rabbit muscle FBPA enzyme inhibition, selectivity counter-screen; Potency, µM (series often up to 57.5 µM), without a hit: top-dose activity, negative = inhibition, actives largely listed as inhibitors; 1,500 compounds, 4% hits; AID 2794; note: nearly all actives have a fitted effect of over 60% in size
# Target sequence (P00883 whole entry, looked up): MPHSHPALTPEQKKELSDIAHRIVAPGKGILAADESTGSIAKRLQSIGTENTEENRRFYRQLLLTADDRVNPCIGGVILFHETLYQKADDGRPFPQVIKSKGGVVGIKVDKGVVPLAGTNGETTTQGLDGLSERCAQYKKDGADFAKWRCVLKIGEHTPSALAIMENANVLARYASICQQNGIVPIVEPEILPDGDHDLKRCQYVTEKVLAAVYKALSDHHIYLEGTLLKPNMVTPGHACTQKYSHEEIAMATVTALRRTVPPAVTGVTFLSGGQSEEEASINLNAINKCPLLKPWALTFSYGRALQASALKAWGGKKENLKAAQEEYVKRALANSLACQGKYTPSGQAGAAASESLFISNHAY
# GAPDH counter = GAPDH inhibition flagged for Giardia aldolase hits. shares compounds with Giardia FBPA inh-1. GAPDH coupling enzyme counterscreen, biochemical, qHTS. Potency, µM (top dose mostly 57.5 µM), for the others: at the top dose activity change, negative = inhibition, usual class: inhibitors. 1,500 compounds, 6% hits. AID 2795; note: nearly all actives have a fitted effect of over 55% in size
# An asterisk follows results filed as active; ? = inconclusive; nt = no result shown; [ ] = dose if it differs, or a comment. The sample as a whole holds a higher share of hits than the screen did. Calls come from the whole dose curve; as a rule, active = well fitted curve in the direction sought with a large enough effect; inconclusive = small, poorly fitted or top-dose-only effect, or another doubt; inactive = no such curve, though single readings can be large; an effect the other way counts as inactive or inconclusive. Unless noted, % is set by controls: 0 for no effect and ±100 for the full control effect; potency is the fitted concentration of half-maximal effect.
SMILES,Cruzain noTriton,Giardia FBPA inh-1,Cruzain Triton,Giardia growth,Mammalian tox,Giardia FBPA inh-2,Rabbit FBPA inh,GAPDH counter
CC(=O)c1c(C)[nH]c(C(=O)OCC(=O)Nc2cc(S(=O)(=O)N3CCCC3)ccc2Cl)c1C,-1.6%,0.0%,-4.7%,nt,nt,nt,nt,nt
Cc1ccc(C)c2nc3sc(C(=O)N4CCCc5ccccc54)c(N)c3cc12,3.4%,-6.9%,4.6%,nt,nt,nt,nt,nt
CC(C)C(=O)CP(=O)(O)O,5.7%,nt,-0.9%,nt,nt,nt,nt,nt
Cn1c(=O)[nH]c(=O)c2c1[nH]c(=S)n2CCCc1ccccc1,nt,3.55µM*,nt,-10.2%[38.3 µM],-2.9%,-11.8%,35.5µM*,-0.8%
Cn1c2ccccc2c2cc(/C=N/NC(=O)c3cc(O)ccc3O)ccc21,nt,25.1µM*,nt,-10.0%,0.6%,?,-6.8%,-29.3%
CC(CCc1ccccc1)NC(=O)[C@@H]1Cc2ccccc2CN1 (stereo partly drawn),nt,14.4%,nt,nt,nt,nt,nt,nt
CC(=O)c1cccc(NC(=S)NC(=O)c2cncc(Br)c2)c1,nt,12.6µM*,nt,-10.2%[10.4 µM],14.6%,9.4%,10.5%,6.6%
Cc1cc(C2(c3cc(C)c(O)c(C(=O)O)c3)OS(=O)(=O)c3ccccc32)cc(C(=O)O)c1O,3.9%,nt,-6.9%,nt,nt,nt,nt,nt
CCCCc1ccc(-n2nc3cc(C)c(NC(=O)c4ccc(C#N)cc4F)cc3n2)cc1,-8.2%,nt,0.7%,nt,nt,nt,nt,nt
O=C(CSc1nnc(CNC(=O)c2ccccc2)n1-c1cccc(Cl)c1)Nc1ccccc1F,55.7%,nt,0.7%,nt,nt,nt,nt,nt
CCn1c(O)c(C(c2ccccn2)c2c(O)n(CC)c(=S)[nH]c2=O)c(=O)[nH]c1=S,-5.4%,17.7µM*,-1.9%,17.8%[10.4 µM],5.0%,-6.5%,12.1%,10.6%
COc1ccc(OC)c2sc(NC(=O)c3ccc(Cl)s3)nc12,-6.6%,19.3%,4.7%,nt,nt,nt,nt,nt
O=S(=O)(Nc1ccccc1)c1ccc(-c2csnn2)cc1,nt,4.8%,nt,nt,nt,nt,nt,nt
COCc1nnc(NC(=O)c2ccc(S(=O)(=O)N3CCCc4ccccc43)cc2)o1,nt,17.7µM*,nt,1.4%[10.4 µM],-12.5%,-2.4%,10.6%,0.0%
O=C(CN1C(=O)C2CC=CCC2C1=O)Nc1nnc(SCc2ccc(Cl)cc2)s1 (stereo not drawn),-19.7%,29.0%,-3.0%,nt,nt,nt,nt,nt
CCc1ccc2oc(-c3cccc(NC(=O)C(C)(C)Oc4ccc(Br)cc4)c3)nc2c1,-25.8%,nt,2.0%,nt,nt,nt,nt,nt
CCn1c(=O)cc(OCC(=O)N(C)c2cc(Cl)ccc2C)c2ccccc21,4.2%,nt,-0.7%,nt,nt,nt,nt,nt
CC(C)[C@H](NC(=O)[C@@H](Cc1c[nH]c2ccccc12)NC(=O)[C@H](Cc1ccc(O)cc1)NC(=O)[C@@H](N)CC(=O)O)C(=O)N[C@H](Cc1c[nH]c2ccccc12)C(=O)N[C@H](Cc1c[nH]c2ccccc12)C(=O)N[C@@H](CCCCN)C(N)=O,nt,4.6%,nt,nt,nt,nt,nt,nt
Cc1ccc(NC(=O)CSc2ncc3c(n2)-c2ccccc2N(C)S3(=O)=O)c(Cl)c1,-4.0%,nt,2.8%,nt,nt,nt,nt,nt
CC1=NN(c2ccccc2)C(=O)C1N=Nc1cccc(O)c1 (stereo not drawn),nt,10µM*,nt,?,2.8%,3.7%,-2.8%,1.0%
O=C(N/N=C/c1cccc2ccccc12)c1cc(C2CC2)[nH]n1,nt,-5.0%,nt,nt,nt,nt,nt,nt
N/N=C1/c2ccccc2N[C@H]1OC(=O)Nc1ccccc1,-5.5%,nt,-10.5%,nt,nt,nt,nt,nt
CCN1CC=C2C(C#N)=C(N)C(C#N)(C#N)[C@H](c3cccc(OC)c3OC)[C@H]2C1,-12.9%,?,-9.7%,nt,nt,nt,nt,nt
O=C(Cn1c(=O)oc2ccccc21)NCc1ccccc1Cl,-5.2%,nt,-2.3%,nt,nt,nt,nt,nt
CN1CCc2c(sc(NC(=O)c3cc(Cl)sc3Cl)c2C(N)=O)C1,nt,31.6µM*,nt,-65.0%,?,3.7%,2.2%,0.4%
CCC(=O)Nc1sc2c(c1C(=O)OC)CCN(Cc1ccccc1)C2,nt,12.6µM*,nt,-4.2%,-20.9%,-6.5%,1.4%,-22.1%
COc1ccc2[nH]cc(CCNC(=O)c3cnn(-c4ccccc4Cl)c3C3CCN(C(=O)OC(C)(C)C)CC3)c2c1,0.7%,nt,-8.2%,nt,nt,nt,nt,nt
Cc1ccc(C(=O)N/N=C\c2ccc([N+](=O)[O-])o2)cn1,nt,11.2µM*,nt,3.16µM*,-19.2%,-7.2%,-3.4%,1.3%
